Source: PubChem BioAssay
Only some compounds are listed: those with a hit (about 2.7% of all), similar ones and a draw of the others.
GLP1R ag – activates the human GLP-1 receptor; 380,000 tested, 0.007% active; HEK293 GLP-1R CRE-luciferase, luminescence, 4-6 h; cells express a hypersensitive GLP-1R form; P43220; Potency, µM (doses to about 45.6 µM), actives largely listed as activators
TrxR1 substrate – rat thioredoxin reductase 1 substrate activity; AID 588456; purified TrxR1 substrate turnover, NADPH consumption readout; O89049; Potency, µM (highest dose often 114 µM); 390,000 tested, 0.01% active; also: nearly all actives have a fitted effect of over 50% in size
Target sequence (O89049 whole entry, looked up): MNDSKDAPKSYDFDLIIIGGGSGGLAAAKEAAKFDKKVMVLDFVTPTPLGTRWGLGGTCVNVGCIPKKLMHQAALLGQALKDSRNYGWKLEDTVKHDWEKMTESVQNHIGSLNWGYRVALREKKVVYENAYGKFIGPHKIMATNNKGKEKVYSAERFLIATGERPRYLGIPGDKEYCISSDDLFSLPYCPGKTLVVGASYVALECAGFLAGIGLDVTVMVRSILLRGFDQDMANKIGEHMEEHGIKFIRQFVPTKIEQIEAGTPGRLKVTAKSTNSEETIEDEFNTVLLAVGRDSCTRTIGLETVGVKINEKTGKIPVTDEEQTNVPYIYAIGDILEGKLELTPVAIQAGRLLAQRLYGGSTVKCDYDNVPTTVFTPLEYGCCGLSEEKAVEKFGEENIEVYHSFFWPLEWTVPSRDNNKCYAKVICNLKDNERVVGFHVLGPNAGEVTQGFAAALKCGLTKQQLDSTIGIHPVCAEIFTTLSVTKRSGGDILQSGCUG
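Rat TrxR1, dispensed at 90 nM, was prereduced with 400 uM NADPH (final) for 5 min at ~22 deg C, then incubated with compound 15 min before 400 uM selenite. A first-read NADPH fluorescence drop versus no-compound background flagged substrates.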
IDH1 R132H inh – blocks human mutant IDH1 R132H enzyme; IDH1-R132H enzyme, NADPH consumption, diaphorase/resazurin fluorescence; Potency, µM (titrated, usually from 76.6 µM), most hits filed as inhibitors; 390,000 tested, 0.093% active; also: nearly all actives have a fitted effect of over 65% in size
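IDH1-R132H (0.5 ug/mL dispensed) in pH 7.5 Tris buffer was preincubated 30 min with compound, then given a substrate mix of 0.016 mM NADPH and 2 mM alpha-KG for 80 min at room temperature; remaining NADPH was read by diaphorase/resazurin fluorescence.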
TrxR1 inh – blocks rat thioredoxin reductase 1 | recombinant rTrxR1, NADPH fluorescence consumption, selenite substrate | Potency, µM (series often up to 114 µM), usual class: inhibitors | 390,000 tested, 1% active; also: nearly all actives have a fitted effect of over 65% in size
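Rat TrxR1 (90 nM in the dispensed reagent) was pre-reduced with 400 uM NADPH for 5 min at room temperature, then incubated with compound for 15 min. After 400 uM selenite was added, NADPH fluorescence (Ex 340/Em 450 nm) was followed for 8 min.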
GLP1R inv ag – GLP-1 receptor (human) inverse agonism; AID 624417; 410,000 tested, 1.6% active; HEK293 GLP-1R CRE-luciferase, luminescence, 24 h; GLP-1R form is constitutively active; Potency, µM (highest dose often 38.3 µM), usual class: inhibitors; P43220; also: nearly all actives have a fitted effect of over 55% in size
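HEK293 cells stably co-expressing a cAMP-responsive luciferase reporter and constitutively active GLP-1R were seeded, incubated 12 h, then exposed to compounds for 24 h at 37 C. Luminescence was read 12 min after detection reagent; inverse agonists lower signal.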
HEK293 tox – cytotoxic in the GLP-1 receptor inverse agonist counter-screen; HEK293 cAMP-luciferase reporter cells, luminescence, 24 h; Potency, µM (titrated, usually from 38.3 µM), actives largely listed as inhibitors; 410,000 tested, 0.13% active;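 also: loss of luciferase light is scored as toxicity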
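Here, cytotoxicity is scored as loss of luminescence. The MLSMR collection was tested on cells seeded in medium containing 10% Nu serum, with a 24 hr compound exposure preceded by 12 hours of culture.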
Each line names hits and unclear results; the compound was inactive in the other large screens. Calls follow the shape of the dose curve; as a rule, active = well fitted curve in the direction sought with a large enough effect; inconclusive = small, poorly fitted or top-dose-only effect, or another doubt; inactive = no such curve, though single readings can be large; an effect the other way counts as inactive or inconclusive.

COc1ccc(C(=O)COc2ccc(F)cc2)c(O)c1	GLP1R inv ag inconclusive
CC(=O)CCc1oc2ccc(C)cc2c1-c1ccccc1	GLP1R inv ag inconclusive
COc1ccc(C(CNC(=O)C(C)(C)Oc2ccc(Cl)cc2)N2CCCCC2)cc1 (configuration not stated)	GLP1R inv ag inconclusive, HEK293 tox inconclusive
CC(C)c1cc(NC(=O)c2ccccc2)cc(C(C)C)c1O	GLP1R inv ag 11µM
COc1ccc(CN2CCN(C(c3ccc(F)cc3)c3ccc(F)cc3)CC2)c(OC)c1OC	GLP1R inv ag 10µM, HEK293 tox inconclusive
O=C(Nc1ccccc1)NC1CC2CCC(C1)N2Cc1nnnn1Cc1ccc2c(c1)OCO2 (configuration not stated)	none
O=C(Nc1ccc2nc3n(c(=O)c2c1)CCCCC3)c1c(F)ccc([N+](=O)[O-])c1F	TrxR1 inh 50.1µM, GLP1R inv ag inconclusive, HEK293 tox inconclusive
COc1ccc(S(=O)(=O)N2CCCN(CC(=O)Nc3ccc(OC)c(Cl)c3)CC2)cc1	TrxR1 inh 50µM
COc1cccc(N2CC(O)Cn3c2nc2c3c(=O)n(CCCc3ccccc3)c(=O)n2C)c1 (configuration not stated)	GLP1R inv ag inconclusive
c1ccc2c(CCC3CCNCC3)c[nH]c2c1	none (no result: TrxR1 substrate, IDH1 R132H inh, TrxR1 inh, GLP1R inv ag, HEK293 tox)
O=c1c(O)c(-c2ccccc2)oc2cc(O)cc(O)c12	none
COc1ccccc1C1NC(c2ccc3c(c2)OCO3)=CC(c2ccccc2O)N1 (configuration not stated)	none (no result: GLP1R ag, IDH1 R132H inh, GLP1R inv ag, HEK293 tox)
COc1ccccc1CN(Cc1cc2cc3c(cc2[nH]c1=O)OCCO3)Cc1nnnn1Cc1ccco1	TrxR1 inh 5.6µM
O=C(Cn1cc(SCc2ccccc2)c2ccccc21)N1CCCCCC1	GLP1R inv ag inconclusive (no result: GLP1R ag)
Cc1cccc(CS(=O)(=O)c2ncc(Cl)c(C(=O)Nc3c(C)cccc3C)n2)c1	TrxR1 inh inconclusive, GLP1R inv ag inconclusive, HEK293 tox inconclusive
O=C(c1ccco1)N1CCN(c2nc(C3CC3)nc3c2nnn3Cc2ccccc2Cl)CC1	GLP1R inv ag 10µM
CSc1ccccc1NC(=O)CSCc1ccc(C)cc1	GLP1R inv ag 5.01µM
Cc1ccc(S(=O)(=O)N2CCCC(C(=O)NCCc3ccc4c(c3)OCO4)C2)cc1 (configuration not stated)	GLP1R inv ag 12.6µM
CS(=O)(=O)N1CCN(c2ccc(NC(=O)C(c3ccccc3)c3ccccc3)cc2)CC1	none
CCNc1nc(-c2sc(NC(=O)C(C)(C)C)nc2C)c(-n2cc(-c3ccccc3)nn2)s1	GLP1R inv ag 10µM, HEK293 tox inconclusive (no result: TrxR1 substrate, IDH1 R132H inh, TrxR1 inh)
COc1ccc2c(c1)OC[C@H]1[C@H]2N2C(=O)CN(CCc3c[nH]c4ccccc34)C(=O)[C@@]2(C)[C@H]1c1ccccc1	GLP1R inv ag 5µM
CSc1ccc(/C=C/c2ccnc3ccccc23)cc1	none (no result: GLP1R ag, IDH1 R132H inh, GLP1R inv ag, HEK293 tox)
Cc1cc(C)c(S(=O)(=O)Nc2ccc(-c3ccc(N4CCCCCC4)nn3)cc2)cc1C	GLP1R inv ag 13µM (no result: GLP1R ag)
Cc1ccc(CCNC(=O)C2CCC(=O)N(Cc3ccccc3F)C2)o1 (configuration not stated)	TrxR1 inh 56µM
Cc1ccc(-c2nc3sc(CCNS(=O)(=O)c4cc(F)ccc4F)c(C)n3n2)cc1	none (no result: GLP1R ag)
N#CC1=C(N)C(C#N)(C#N)[C@H](c2cccnc2)[C@H]2CN(C(=O)OCc3ccccc3)CC=C12	none
O=C(CSc1nccn1-c1cccc(Cl)c1)Nc1cccc(C(F)(F)F)c1	GLP1R inv ag inconclusive (no result: GLP1R ag)
O=C(O)/C=C/c1ccc([N+](=O)[O-])o1	TrxR1 inh 10µM
Cc1ccc2[nH]c(=O)c(CN(Cc3cccnc3)Cc3nnnn3CCN3CCOCC3)cc2c1	TrxR1 inh 11µM
CCn1nc(C)c2c(-c3ccccc3)cc(=O)n(C(C)C(=O)NCCc3ccc(Cl)cc3)c21 (configuration not stated)	GLP1R inv ag inconclusive (no result: GLP1R ag)
CCOc1cccc(C2C=C(c3ccc4c(c3)OCO4)NC(c3cccc(Br)c3)N2)c1O (configuration not stated)	none (no result: GLP1R ag, IDH1 R132H inh, GLP1R inv ag, HEK293 tox)
O=C(NCc1ccco1)c1cc2c(s1)CSC2	TrxR1 inh 7.94µM
CN(CC(=O)Nc1cccc(F)c1)C(=O)c1ccccc1Cc1ccccc1	GLP1R inv ag 13µM
Cc1cc2nn(-c3ccc(F)cc3)nc2cc1NC(=O)c1ccc(OC(C)C)cc1	TrxR1 inh 89.1µM
Cc1ccc(S(=O)(=O)N2CCN(c3nc(-n4c(=O)[nH]c5ccccc54)nc4ccccc34)CC2)cc1	none (no result: GLP1R ag, IDH1 R132H inh, GLP1R inv ag, HEK293 tox)
CC(/C=N/n1c(-c2ccncc2)n[nH]c1=S)=C\c1ccco1	TrxR1 inh 50.1µM
COc1ccc(C(O)(CCN2CCCCC2)C2CCCCC2)cc1 (configuration not stated)	TrxR1 inh 2.82µM, GLP1R inv ag inconclusive
O=C(CC(Nc1ccc(F)cc1)C(=O)O)c1ccccc1 (configuration not stated)	TrxR1 inh 14µM
COc1ccc(/C=N/NC(=O)CNC(=O)/C=C/c2ccco2)cc1OC	TrxR1 inh 31.6µM
CN1CCC(N(C)C(=O)c2ccc(Cl)c(S(=O)(=O)N(C)c3ccc(Cl)cc3)c2)CC1	GLP1R inv ag 11µM
COc1ccc(C(=O)N2CCN(c3nc(C4CC4)nc4sc(C)c(C)c34)CC2)cc1	GLP1R inv ag inconclusive
CCN1CCN(c2cc(-c3ccccc3)nc3cc(-c4cccc(F)c4)nn23)CC1	GLP1R inv ag 2.5µM, HEK293 tox inconclusive
COc1ccc(-n2nnnc2S(=O)(=O)CC(=O)N2CCCCC2)cc1	TrxR1 inh 2.24µM, GLP1R inv ag inconclusive
CC1=NN(C(=O)COc2ccccc2C)C(O)(c2ccc(Cl)cc2)C1 (configuration not stated)	GLP1R inv ag 10µM, HEK293 tox inconclusive
O=C(NC(=S)Nc1ccc(N2CCOCC2)cc1)c1ccccc1	TrxR1 inh inconclusive
NC(=O)c1ccc(NC(=O)COC(=O)/C=C/c2ccc(Br)o2)cc1	TrxR1 inh 45µM
CC(C)c1ccc(NS(=O)(=O)c2ccc3[nH]cc(C(=O)N4CCCC4)c(=O)c3c2)cc1	none (no result: GLP1R ag)
O=C(Nc1cccc(S(=O)(=O)NC2=NCCC2)c1)c1cc(-c2ccco2)nc2ccccc12	TrxR1 inh inconclusive
CC(C)Cc1nn2c(=O)cc(COC(=O)c3ccc(NC(=O)C4CCCCC4)cc3)nc2s1	none (no result: GLP1R ag)
CCOC(=O)c1cnn(-c2ccc(C(=O)Nc3ccc(C(C)=O)cc3)cc2)c1N	none (no result: GLP1R ag)
Cc1ccc(C)c(N2CCN(CCCNC(=O)Cn3cccc3C(=O)c3ccccc3)CC2)c1	GLP1R inv ag 5µM
